In PubChem BioAssay (NCATS) one finds max response data, which are given here for 23 molecules.

Structures are written as SMILES. Where “and” joins values, the source holds several entries; their conditions need not be identical. Identical values can stand only once. Inconclusive results are not listed. Calls of active or inactive are those of the source. Calls follow the shape of the dose curve; as a rule, active = well fitted inhibition curve with a large enough effect; inconclusive = small, poorly fitted or top-dose-only effect; inactive = flat fitted curve, though single readings scatter.
% is scaled to controls: 0 for no effect and ±100 for the full control effect.

This assay relates to KB-3-1. In words: Cytotoxic Profiling of Annotated Libraries Using Quantitative High-Throughput Screening (AID 1296008). Also: nearly all actives have a fitted effect of over 60% in size. As to conditions: Five cell lines viability, CellTiter-Glo ATP luminescence, 48-72 h; max response: active compounds read low. In short, it runs like this:
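Cells exposed to compounds for 48 or 72 hr at 37 degrees Celsius. Viability read as ATP-coupled luminescence with CellTiter-Glo after 10 min at room temperature.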
(Cellular ATP, detected with luciferase, serves as a proxy for viable cell number.)
Consider `CO/N=C(\C(=O)N[C@@H]1C(=O)N2C(C(=O)O)=C(C[N+]3(C)CCCC3)CS[C@H]12)c1csc(N)n1`, for which the max response was 2.85% (inactive). The figure for `O=S(=O)(O)CCCS(=O)(=O)O` is 0.835% (inactive). The figure for `CC(CN1c2ccccc2Sc2cccnc21)N(C)C` (stereo not drawn) is -2.53% (inactive). The figure for `O=C(CCCN1CCC(C(=O)c2ccc(F)cc2)CC1)c1ccc(F)cc1` is 33.7% (inactive). As for `COc1cc2c(cc1OC)[C@@H](Cc1cc(OC)c(OC)c(OC)c1)[N+](C)(CCCOC(=O)CC/C=C/CCC(=O)OCCC[N+]1(C)CCc3cc(OC)c(OC)cc3[C@H]1Cc1cc(OC)c(OC)c(OC)c1)CC2` (stereo partly drawn), the max response is -6.45% (inactive) and -2.94% (inactive). Then `CN[C@@H]1[C@@H](O)[C@@H](O[C@@H]2[C@@H](O)[C@H](O[C@H]3O[C@H](CN)[C@@H](O)[C@H](O)[C@H]3O)[C@@H](N)C[C@H]2NC(=O)C(O)CN)OC[C@]1(C)O` (stereo partly drawn), with 36% (inactive); and `FCOC(C(F)(F)F)C(F)(F)F`, with 6.78% (inactive).

Regarding `CC1CS(=O)(=O)CCN1/N=C/c1ccc([N+](=O)[O-])o1` (stereo not drawn), the max response is 1.84% (inactive). Then `CCC(O)c1ccccc1` (stereo not drawn), with 7.91% (inactive); and `CC(=NCc1ccccc1)c1ccccc1O`, with -11.4% (inactive); and `O=C(O)[C@@H]1C[C@H](CP(=O)(O)O)CCN1`, with 23.4% (inactive). Turning to `CC(=O)OCC1=C(C(=O)O)N2C(=O)[C@@H](NC(=O)Cc3ccccc3)[C@H]2SC1`, the max response is -5.45% (inactive). The figure for `O=C1N=C2SCCN2C(=O)C1Cc1ccc(Cl)cc1` (stereo not drawn) is -9% (inactive); for `O=C1C2CC3CC1CC(O)(C3)C2` it is 2.59% (inactive). With `NCC(O)CC(=O)O` (stereo not drawn), the max response was 3.49% (inactive). As for `O=C(CO)[C@@H](O)[C@H](O)[C@@H](O)C(=O)O`, the max response is -10% (inactive). For the molecule `C=CC(C)(O)CC/C=C(\C)CCC=C(C)C` (stereo not drawn), the max response is 0.0537% (inactive). The figure for `CCc1cn([C@H]2C[C@H](O)[C@@H](CO)O2)c(=O)[nH]c1=O` is 5.47% (inactive); for `Cc1cccc(C)c1Nc1ncccc1C(=O)O` it is -0.608% (inactive). Then `CCCCC(CC)CCC(CC(C)C)OS(=O)(=O)O` (stereo not drawn), with 11% (inactive) and -8.89% (inactive). Then `CCOC(=O)c1c[nH]c2cc(OCC(C)C)c(OCC(C)C)cc2c1=O`, with 5.44% (inactive); and `O=C(O)COc1ccccc1/C=N/NC(=O)c1ccncc1`, with 4.6% (inactive); and `CC(O)CN(C)C` (stereo not drawn), with -6.37% (inactive).
